Screens deposited in PubChem BioAssay by Broad Institute.
Most compounds without a hit are left out; they make up all but 2.4% or so of the library.
Pf Dd2 growth = inhibitors of Plasmodium falciparum Dd2 growth. actives 2.3% (n = 94,000). P. falciparum Dd2 growth, SYBR Green, 72 h; stronger effect = lower value. AID 1159554. activity change, % at 10 µM; in the data active means activity change below about -80%; inconclusive means no clear call, values can overlap the other calls
C diff growth = inhibitors of Clostridium difficile growth | Clostridium difficile clinical isolate growth, OD600, 24 h; stronger effect = lower value | growth activity, negative = inhibition, % at 16 µg/mL (by protocol) | actives 0.25% (n = 86,000);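 active means mean growth activity at or below -80% and every replicate also at or below -80%; inconclusive means mean at or below -80% but some replicate above -80%; inactive means mean growth activity above -80%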;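 further: 0% = DMSO wells and -100% = levofloxacin 16 µg/mL wells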
* = called active by the depositor; ? = inconclusive; nt = no result shown; ! = not confirmed by another sample.

SMILES | Pf Dd2 growth | C diff growth
Cc1ccccc1-c1ccc(C2[C@H]3CNC[C@@H]2N3S(=O)(=O)c2ccc(Cl)cc2)cc1 (stereo partly drawn) | -9 | 31
COc1ccccc1-c1ccc2c(c1)O[C@@H](CN(C)C(=O)c1ccccc1)[C@@H](C)CN([C@H](C)CO)S2(=O)=O | -47 | 4
COc1ccc2c3c([nH]c2c1)[C@@H](CO)N(C(=O)c1ccccc1)CC31CCN(C)CC1 | -21 | -3
CC(C)NC(=O)N(C)C[C@@H]1OCCCC[C@@H](C)Oc2ccc(NC(=O)Cc3ccccc3)cc2C(=O)N([C@@H](C)CO)C[C@@H]1C | -50 | -1
COc1ccc(NC(=O)Nc2ccc3c(c2)C(=O)N([C@H](C)CO)C[C@H](C)[C@H](CN(C)Cc2ccc(C(=O)Nc4ccccc4N)cc2)OCCCC[C@@H](C)O3)cc1 | -87* | 4
COc1ccc(C#Cc2cnc3c(c2)C(=O)N([C@H](C)CO)C[C@@H](C)[C@H](CN(C)C(=O)CC2CC2)O3)cc1 | -64 | 2
CO[C@@H]1CN(C)C(=O)c2cc(NC(=O)NC(C)C)ccc2OC[C@H](C)N(Cc2ccc(-c3ccccn3)cc2)C[C@@H]1C | -32 | -2
C[C@@H]1CCCCO[C@@H](CN(C)C(=O)Nc2cccc3ccccc23)[C@@H](C)CN([C@@H](C)CO)C(=O)c2cc(NC(=O)Nc3cccc4ccccc34)ccc2O1 | -83* | nt
COc1ccccc1C#Cc1ccc([C@H]2[C@@H](CO)N(C(=O)C3CCCC3)[C@H]2C#N)cc1 | -27 | -2
CC(C)NC(=O)Nc1ccc2c(c1)C(=O)N([C@@H](C)CO)C[C@H](C)[C@H](CN(C)S(=O)(=O)c1ccc(Cl)cc1)OCCCC[C@@H](C)O2 | -83* | 13
COc1ccc2c3c([nH]c2c1)[C@H](CO)N(Cc1nccs1)CC31CN(C(=O)C2CCC2)C1 | -18 | 2
C[C@H](CO)N1C[C@H](C)[C@@H](CN(C)Cc2cccnc2)Oc2cc(/C=C/c3ccccc3)ccc2S1(=O)=O | -89* | -1
O=C(c1ccc2c(c1)OCO2)N1CC(=O)N2[C@H](C1)[C@H](c1ccc(C#Cc3ccccc3)cc1)[C@@H]2CO | 1 | 2
C[C@@H]1CN([C@H](C)CO)C(=O)c2cc(NC(=O)Cc3ccccc3)ccc2O[C@@H](C)CCCCO[C@H]1CN(C)S(=O)(=O)c1ccc(Cl)cc1 | -82* | -2
CO[C@@H]1CN(C)C(=O)c2cc(NS(=O)(=O)c3ccccc3)ccc2OC[C@H](C)N(Cc2ccccn2)C[C@H]1C | -19 | -1
CCCN(C)C[C@@H]1Oc2cc(C#Cc3ccc(OC)cc3)ccc2S(=O)(=O)N([C@H](C)CO)C[C@@H]1C | -62 | 6
COc1ccc(NC(=O)N(C)C[C@@H]2OCCCC[C@H](C)Oc3ccc(NC(=O)c4ccccc4)cc3C(=O)N([C@@H](C)CO)C[C@@H]2C)cc1 | -84* | -3
COc1ccc(NC(=O)Nc2ccc3c(c2)C(=O)N([C@@H](C)CO)C[C@@H](C)[C@@H](CN(C)CC2CCCCC2)OCCCC[C@H](C)O3)cc1 | -72 | -5
COc1cc(CN2C[C@@H]3N[C@H](C2)C3c2ccc(-c3ccccc3C)cc2)cc(OC)c1 (stereo partly drawn) | -55 | -99*
Cc1noc(C)c1NC(=O)N(C)C[C@H]1Oc2ncc(C#CCN(C)C)cc2C(=O)N([C@@H](C)CO)C[C@H]1C | 28 | 0
C[C@H]1CCCCO[C@@H](CN(C)S(=O)(=O)c2cccs2)[C@@H](C)CN([C@@H](C)CO)C(=O)c2cc(NC(=O)NC3CCCCC3)ccc2O1 | -58 | 2
C[C@@H]1CN([C@H](C)CO)S(=O)(=O)c2ccc(C#Cc3ccc(F)cc3)cc2O[C@H]1CN(C)S(=O)(=O)c1ccc(F)cc1 | -34 | 7
C[C@@H]1CCCCO[C@H](CN(C)C(=O)C2CCCCC2)[C@H](C)CN([C@H](C)CO)C(=O)c2cc(NC(=O)Nc3cccc4ccccc34)ccc2O1 | -90* | 0
CCCN1[C@@H]2Cn3c(ccc(-c4ccc(F)cc4)c3=O)[C@H]1[C@@H](C(=O)NCC)[C@@H]2CO | 47 | -6
CCCN(C)C[C@@H]1OCCCC[C@@H](C)Oc2ccc(NC(=O)Nc3cccc4ccccc34)cc2C(=O)N([C@H](C)CO)C[C@@H]1C | ? | -4
SMILES | Pf Dd2 growth | C diff growth
O=C(CN1CCOCC1)N[C@H]1CC[C@H](CCNC(=O)C2CCCC2)O[C@@H]1CO | -2 | -5
N#C[C@H]1[C@H](c2ccc(C3=CCCCC3)cc2)[C@H](CO)N1C(=O)NC1CCCC1 | -37 | -10
CCCNC(=O)C[C@@H]1CC[C@H]2[C@@H](COc3ccc(NC(=O)Cc4ccccc4)cc3C(=O)N2C)O1 | 11 | -1
COc1ccc2c3c(n(C)c2c1)[C@H](CO)NCC31CCN(Cc2ccc(-c3ccccn3)cc2)CC1 | -88* | -7
Cc1ccc(S(=O)(=O)N[C@@H]2CC[C@H](CCn3cc(-c4cccnc4)nn3)O[C@H]2CO)cc1 | -13 | nt
COc1ccc2c3c(n(C)c2c1)[C@H](CO)NCC31CN(Cc2ccc(Cl)cc2)C1 | -9 | nt
COCC(=O)Nc1ccc2c(c1)C(=O)N(C)C[C@@H](OC)[C@H](C)CN(Cc1cncnc1)[C@@H](C)CO2 | 27 | -1
CCCNC(=O)Nc1ccc2c(c1)OC[C@H](C)N(Cc1ccc(-c3ccccn3)cc1)C[C@H](C)[C@@H](OC)CN(C)C2=O | -73 | 1
CC(C)NC[C@@H]1[C@H](c2ccc(C3=CCCCC3)cc2)[C@H](CO)N1C(=O)NC(C)C | -41 | 46
C[C@@H]1CCCCO[C@H](CN(C)C(=O)Nc2ccc(C(F)(F)F)cc2)[C@@H](C)CN([C@@H](C)CO)C(=O)c2cc(NC(=O)NC3CCCCC3)ccc2O1 | -90* | 6
COc1ccc2c3c([nH]c2c1)[C@H](CO)N(Cc1ccccc1)CC31CN(S(C)(=O)=O)C1 | -33 | nt
C[C@H]1CN([C@@H](C)CO)C(=O)c2c(c3ccccc3n2C)-c2ccccc2CO[C@@H]1CN(C)S(=O)(=O)c1ccc(C(F)(F)F)cc1 | ? | 2
COc1ccccc1C#Cc1ccc2c(c1)[C@@H]1[C@@H](CCN1C(=O)c1ccncc1)[C@@H](CO)N2 | -45 | -95*
C[C@H]1CN([C@@H](C)CO)S(=O)(=O)c2ccc(C3=CCCC3)cc2O[C@H]1CN(C)Cc1ccccn1 | -42 | 4
COc1ccccc1S(=O)(=O)N(C)C[C@H]1Oc2cc(/C=C/c3ccccc3)ccc2S(=O)(=O)N([C@H](C)CO)C[C@@H]1C | -88* | 6
C[C@@H]1CN([C@H](C)CO)C(=O)c2cc(NC(=O)c3ccccc3)ccc2O[C@@H](C)CCCCO[C@H]1CN(C)S(=O)(=O)c1ccc(Cl)cc1 | -85* | 0
Cc1ccc(S(=O)(=O)N(C)C[C@@H]2OCCCC[C@@H](C)Oc3ccc(NC(=O)C4CCCCC4)cc3C(=O)N([C@@H](C)CO)C[C@@H]2C)cc1 | -79 | nt
C[C@@H]1CN([C@H](C)CO)C(=O)c2cc(NC(=O)C3CCCCC3)ccc2O[C@@H]1CN(C)Cc1ccc(C(=O)Nc2ccccc2N)cc1 | -83* | -1
Fc1ccc(-c2ccc(C3[C@@H]4CN(Cc5cccc(F)c5)C[C@H]3N4)cc2)cc1 (stereo partly drawn) | -21 | -99*
C[C@@H]1CN([C@H](C)CO)C(=O)c2cc(NC(=O)Cc3ccccc3)ccc2O[C@@H](C)CCCCO[C@@H]1CN(C)S(=O)(=O)c1ccc(F)cc1 | -89* | nt
Cc1ccc(S(=O)(=O)Nc2ccc3c(c2)C(=O)N([C@@H](C)CO)C[C@H](C)[C@@H](CN(C)S(=O)(=O)c2ccccc2)OCCCC[C@H](C)O3)cc1 | -64 | -7
O=C(c1ccc2c(c1)OCO2)N1C[C@@H]2N[C@H](C1)C2c1ccc(/C=C/c2ccccc2)cc1 (stereo partly drawn) | -89*! | 47
C[C@@H]1CN([C@@H](C)CO)C(=O)c2cccc(NC(=O)Nc3ccc(C(F)(F)F)cc3)c2O[C@@H]1CN(C)Cc1ccc(C(=O)Nc2ccccc2N)cc1 | -91* | 45
